Compound activity deposited in PubChem by Paczesny and Yang Labs, IUPUI and University of Michigan.
ST2 inh = inhibitors of human ST2 (IL1RL1) binding to IL-33, primary screen, biochemical, AlphaLISA. Interleukin-1 receptor-like 1 (Homo sapiens), Q01638. AlphaLISA ST2-Fc/biotin-IL-33 interaction, 1 h. inhibition, % for hits at 17 µM. hit rate 2.3% among 78,000; in the data active = inhibition above about 30%
Target sequence (Q01638 whole entry, looked up): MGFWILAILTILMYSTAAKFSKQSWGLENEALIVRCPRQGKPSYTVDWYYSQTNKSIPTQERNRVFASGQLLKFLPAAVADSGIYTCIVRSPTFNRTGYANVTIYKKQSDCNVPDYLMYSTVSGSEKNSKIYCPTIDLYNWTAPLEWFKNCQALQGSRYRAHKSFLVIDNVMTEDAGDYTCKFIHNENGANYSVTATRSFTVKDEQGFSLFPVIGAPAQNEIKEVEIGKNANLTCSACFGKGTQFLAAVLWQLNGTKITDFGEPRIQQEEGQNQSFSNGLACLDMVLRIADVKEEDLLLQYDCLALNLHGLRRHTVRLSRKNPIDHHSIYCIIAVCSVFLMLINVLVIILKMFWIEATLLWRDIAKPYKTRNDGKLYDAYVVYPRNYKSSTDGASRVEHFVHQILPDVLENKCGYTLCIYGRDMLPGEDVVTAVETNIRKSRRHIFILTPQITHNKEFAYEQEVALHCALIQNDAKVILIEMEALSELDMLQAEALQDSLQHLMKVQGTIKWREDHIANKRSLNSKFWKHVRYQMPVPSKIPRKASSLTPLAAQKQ
Numbers stand for hits. The sample as a whole holds a higher share of hits than the screen did.

`COc1ccc(CN2CCCN(CC(=O)NCc3ccc(C)cc3)S2(=O)=O)cc1` gave ST2 inh inactive.
CCCN(Cc1ccc(OC)cc1)C(=O)c1nn(C)c2ccccc12 was read as ST2 inh inactive.
Screening COc1cc(Br)cc(/C=C2/NC(=O)NC2=O)c1O returned ST2 inh inactive.
`Oc1ccccc1-c1nc2ccccc2[nH]1` gave ST2 inh inactive.
CCN1CCN(CCCNC(=O)c2cccn2-c2nnc(N3CCCCC3)s2)CC1 was read as ST2 inh inactive.
OC[C@H]1O[C@@H](OCCc2ccccc2)[C@H](O)[C@@H](O)[C@@H]1O was read as ST2 inh inactive.
CCCCOc1ccc(S(=O)(=O)N2CCSC2c2ccccc2OC)cc1 (configuration not stated) was read as ST2 inh inactive.
O=C(c1cnc(-c2ccncc2)nc1)N1CCCC2(CCNCC2)CC1 was read as ST2 inh inactive.
`CC(C)c1ccc(C(=O)Nc2cccc(-c3nc4ncccc4o3)c2)cc1` gave ST2 inh inactive.
`Cc1ccc(C23C[C@@H]4C[C@@H](CC(O)(C4)C2)C3)cc1[N+](=O)[O-]` gave ST2 inh 44%.
`COc1ccc(/C=C2/C=C(c3ccc(C)cc3)OC2=O)cc1OC` gave ST2 inh 32.0%.
Screening O=C(CCc1ccccc1)N(c1ccc(F)cc1)C1C=CS(=O)(=O)C1 (configuration not stated) returned ST2 inh inactive.
Screening CC1=C(C)CC(C(=O)Nc2ccc(C)c(C)c2)C(C(=O)O)C1 (configuration not stated) returned ST2 inh inactive.
For O=[N+]([O-])c1cc(C(F)(F)F)ccc1NCCc1ccccc1 the results were ST2 inh 33.0%.
For COc1ccc(N2C(=N)S/C(=C\c3ccccc3[N+](=O)[O-])C2=O)cc1 the results were ST2 inh 36%.
Nc1ccc(Cl)c(NC(=O)CC(=O)c2ccccc2)c1 was read as ST2 inh inactive.
For Cc1ccc(CNC(=O)CN2C(=O)/C(=C/c3ccccc3F)Sc3ccccc32)cc1 the results were ST2 inh inactive.
`Cn1c(=O)c2c(SCC(=O)c3ccccc3)nc(-c3ccco3)nc2n(C)c1=O` gave ST2 inh inactive.
For CC(=O)NC(=Nc1nc(C)c2cc(C)ccc2n1)NC(C)=O the results were ST2 inh inactive.
Cc1ccc(-c2cc3c(nn2)-c2ccccc2C3=O)cc1 was read as ST2 inh 34%.
O=C(CN1CCCCCC1)N1CCCc2c1c(=O)oc1ccc(OCc3ccccc3)cc21 was read as ST2 inh 30%.
Screening N[C@@H](Cc1c[nH]c2ccccc12)C(=O)O returned ST2 inh inactive.
`CCn1cc2c(c1-c1ccc(OC)cc1)c(=O)n(C)c(=O)n2C` gave ST2 inh inactive.
Cc1nc2ccccc2c2c1C(=O)N(c1ccc(C(N)=O)cc1)C2=O was read as ST2 inh inactive.
Cc1ccc(N2C(=O)C3N=NN(CC(=O)Nc4ccc(C)cc4C)C3C2=O)cc1 (configuration not stated) was read as ST2 inh inactive.
Screening COc1ccc(-c2nnc(N)o2)cc1 returned ST2 inh inactive.
`COc1cc(Br)c(Br)c(C=Nc2ccc3c(c2)OCCO3)c1O` gave ST2 inh inactive.
`O=C1NC(=Nc2ccccc2)S/C1=C/c1cc2c(cc1Br)OCO2` gave ST2 inh inactive.
CN(C)C(=O)c1ccccc1-c1cccc(Cl)c1 was read as ST2 inh inactive.
For CCOC(=O)N1CCC(N2CCN(c3nc(-c4ccccc4)nc4c3CCC4)CC2)CC1 the results were ST2 inh inactive.
For Cc1ccc(NC(=O)C2CCN(c3ccc(-c4cccs4)nn3)CC2)cc1 the results were ST2 inh inactive.
Screening COc1cc(C=O)ccc1OCCCOc1ccc(I)cc1 returned ST2 inh inactive.
Screening CCCOc1ccc(C2C(C(=O)OCC)=C(C)NC3=C2C(=O)C(C(=O)OC)C(C)C3)cc1OC (configuration not stated) returned ST2 inh inactive.
CC1=C(C(=O)OCC2CCCO2)C(c2ccc(Br)cc2)C2=C(CC(C)(C)CC2=O)N1 (configuration not stated) was read as ST2 inh inactive.
For O=C(Nc1ccc2nsnc2c1)N1CCCCCC1 the results were ST2 inh inactive.
COc1cc(/C=C2\C(=O)N(c3ccccc3)N=C2C)ccc1OCc1ccc(F)cc1 was read as ST2 inh inactive.
`Cc1ccc(CN2CC[C@H](c3nnc(-c4cncn4C)o3)C2)o1` gave ST2 inh inactive.
Cc1ccc(-n2nc3ccc(NC(=O)c4ccccc4F)cc3n2)cc1 was read as ST2 inh inactive.
`COc1ccc(Nc2ccc(OC)cc2)cc1` gave ST2 inh 70.0%.
For O=C(Nc1ccc(Nc2ccccc2)cc1)C1CC1c1ccccc1 (configuration not stated) the results were ST2 inh 30%.
CC1=NN(c2ccc(Cl)c(C(=O)O)c2)C(=O)/C1=C\c1ccc(OCc2ccccc2)cc1 was read as ST2 inh inactive.
For COc1ccc(N2CN=c3s/c(=C\c4ccc(OC)c(OC)c4)c(=O)n3C2)cc1 the results were ST2 inh 35%.
COc1ccc(C(=O)Nc2ccc(Nc3nc(C)cc(Nc4ccc(C)cc4)n3)cc2)cc1OC was read as ST2 inh inactive.
Cc1cccc(N2C(=O)c3ccc(-c4nnc(-c5ccccc5)o4)cc3C2=O)c1 was read as ST2 inh inactive.
For O=C(N[C@H]1CCN2C(=O)N(CCCl)C(=O)[C@@H]2C1)c1cccs1 the results were ST2 inh inactive.
O=C(CN1CCCC1)N1CCCc2c1c(=O)oc1ccc(O)cc21 was read as ST2 inh inactive.
For Cc1cc(CNC(=O)c2cnn(-c3nccc(-c4cc(C)sc4C)n3)c2C)on1 the results were ST2 inh 30.0%.
`O=C(Nc1cccc(Cl)c1Cl)c1cnc2n(c1=O)CCS2` gave ST2 inh inactive.
For O=C(Nc1ccc2nc(-c3ccccn3)c(-c3ccccn3)nc2c1)N1CCOCC1 the results were ST2 inh inactive.
Screening COCCn1c(=O)[nH]c2cc(C(=O)NC3CCCC3)ccc2c1=O returned ST2 inh inactive.
For O=[N+]([O-])c1ccc(N2CCN(CCO)CC2)cc1 the results were ST2 inh inactive.
CNC(=O)OC12CC3C[C@@](C)(C1)C[C@](C)(C3)C2 was read as ST2 inh inactive.
`O=C1C(=O)N(Cc2ccc(F)cc2)c2ccccc21` gave ST2 inh inactive.
For Cc1c(Cl)cccc1N=Cc1nc(-c2ccc(Cl)cc2)oc1O the results were ST2 inh 33.0%.
